Rows were chosen to be rich in hits. Some 2.2% of all compounds tested hit in one or more screens of this group.
TMEM16A inh: TMEM16A chloride channel inhibitors, primary screen, cell-based, HTS. AID 588511, 2011. Anoctamin-1 (Mus musculus), Q8BHY3. HEK293 TMEM16A/YFP iodide influx fluorescence, ionomycin. hit rate 1.2% among 310,000. normalized B-score (activity score, 25-100; higher = stronger inhibition) at 10 µM;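 active = ratio plate-corrected score three or more library SD toward inhibition, starting fluorescence score within five deviations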;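 also: score derived from kinetic fluorescence span divided by baseline fluorescence per well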
TMEM16A act: TMEM16A chloride channel activators or potentiators, primary screen, cell-based, HTS. AID 623877, 2012. HEK293 TMEM16A/YFP-H148Q/I152L, iodide quench fluorescence; stronger effect = lower value. hit rate 0.3% among 340,000. B-score at 10 µM;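 active = fluorescence-ratio B-score plate-corrected deviation score at least 3 library SD below zero, with starting fluorescence score within 5 deviations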;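 also: channel opened by trigger with iodide after compound preincubation; score built on the fluorescence ratio of max minus min over baseline; more negative score means more quench and so TMEM16A activation or potentiation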
GRK2 aptamer HTS: compounds blocking aptamer binding on GRK2 – biochemical, human GRK2, bead flow cytometry, HTS, primary screen. hit rate 0.59% among 330,000. AID 488847, 2010. inhibition of aptamer binding, % at 10 µM. FAM-aptamer displacement from GRK2. Beta-adrenergic receptor kinase 1 (Homo sapiens), P25098;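 active = inhibition of aptamer binding above 40%, roughly 3 SD of noise, on plates passing a quality check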;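 also: median bead fluorescence of bound FAM aptamer so fluorescent compounds give negative values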
Target sequence (P25098 whole entry, looked up): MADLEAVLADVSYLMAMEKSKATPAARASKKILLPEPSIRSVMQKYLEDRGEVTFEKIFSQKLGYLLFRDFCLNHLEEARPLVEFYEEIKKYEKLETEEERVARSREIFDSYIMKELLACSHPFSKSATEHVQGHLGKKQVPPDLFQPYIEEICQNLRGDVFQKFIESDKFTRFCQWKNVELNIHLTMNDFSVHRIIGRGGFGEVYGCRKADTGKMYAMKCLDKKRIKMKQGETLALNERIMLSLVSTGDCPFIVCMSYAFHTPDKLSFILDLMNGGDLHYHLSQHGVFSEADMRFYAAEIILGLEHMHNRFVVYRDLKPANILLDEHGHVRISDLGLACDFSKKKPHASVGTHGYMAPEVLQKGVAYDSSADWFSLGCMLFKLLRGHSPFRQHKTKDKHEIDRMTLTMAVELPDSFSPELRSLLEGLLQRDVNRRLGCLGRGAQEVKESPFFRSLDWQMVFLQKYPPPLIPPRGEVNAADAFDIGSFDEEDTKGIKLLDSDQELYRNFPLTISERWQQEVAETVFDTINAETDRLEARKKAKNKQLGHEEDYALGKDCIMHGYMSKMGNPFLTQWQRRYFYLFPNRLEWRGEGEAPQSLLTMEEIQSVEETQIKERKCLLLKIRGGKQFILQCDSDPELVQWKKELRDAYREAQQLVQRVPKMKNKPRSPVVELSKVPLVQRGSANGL
NOD2 RIPK2 PPI: NOD2-RIPK2 binding disruptors in cells, primary screen, fluorescence, CHO cells, BLA complementation. hit rate 0.38% among 360,000. AID 624267, 2012. CCF4 ratio. inhibition, % at 4.98 µM; in the data active = inhibition above about 21%;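 also: 0% = vehicle only and 100% = reference blocker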
TLR9-MyD88 block: inhibitors of TLR9-MyD88 association in cells, primary screen, cell-based, CHO, BLA complementation, fluorescence | inhibition, % at 4.98 µM | hit rate 0.21% among 340,000 | CCF4 FRET ratio | AID 504734, 2011;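 active = inhibition above the mean over all tested compounds plus 3 SD, cut at about 21% in these data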;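 also: 0% = DMSO only wells and 100% = clavulanate BLA inhibitor control wells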
TLR4-MyD88 BLA: inhibitors of TLR4-MyD88 association in cells, primary screen, cell-based, HeLa CL3-4, BLA complementation, FRET ratio. HeLa CL3-4 TLR4/MyD88 BLA complementation. inhibition, % at 8.4 µM. hit rate 0.18% among 200,000; in the data active = inhibition above about 25%;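 also: 0% = vehicle and 100% = reference inhibitor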
TMEM16A reconf: TMEM16A chloride channel inhibitors, confirmation, cell-based, re-confirmation | shares compounds with TMEM16A inh | HEK293 TMEM16A/YFP-H148Q, iodide quench fluorescence; ionomycin added to raise cell calcium | inhibition, % at 10 µM | hit rate 39% among 2,300 | AID 652189, 2013;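 active = mean duplicate percent inhibition, scaled so buffer wells are 0 and the reference blocker 100, over three buffer SD above buffer mean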
HEK293 Ca mobil: calcium mobilization in TMEM16A/YFP HEK293 cells, confirmation, counter-screen for TMEM16A inhibitor project. Fluo4 calcium mobilization. shares compounds with TMEM16A inh. calcium response (% of ionomycin), % at 10 µM. hit rate 2% among 2,300;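 active = duplicate-averaged calcium signal over 20% of the ionomycin maximum, relative to buffer baseline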;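 also: each well's signal is peak minus trough fluorescence divided by its pre-addition baseline; 0% = buffer wells and 100% = ionomycin wells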
YFP-HEK293 quench: iodide YFP quench changes in parental YFP-HEK293, counter-screen for TMEM16A inhibitor project, cell-based; shares compounds with TMEM16A inh; ionomycin; YFP ratio F(max-min)/F0 at 10 µM; 2,300 tested, under 10 active;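 active = yellow fluorescent protein signal ratio exceeding the buffer control mean by over 5 SD of those controls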;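 also: ratio is mean of duplicate wells from kinetic YFP trace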
ClC-1 inh: ClC-1 chloride channel inhibition, selectivity assay for TMEM16A inhibitor project, cell-based, voltage-dependent ClC-1. 2,300 tested, under 10 active. AID 652236, 2013. ratio percent, % at 10 µM. CHO ClC-1-YFP, iodide influx fluorescence quench; iodide control reads 0, buffer control 100. shares compounds with TMEM16A inh;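 active = duplicate-mean ratio percent above the mean of iodide-only control wells, which defines zero, plus 5 of their SD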;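 also: higher percent means stronger block of ClC-1 iodide influx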
Numbers without * were called inactive.

For COc1cc(Cl)c(C)cc1NC(=O)CN(C)Cc1cccc(OC)c1OC the results were TMEM16A inh 25*, TMEM16A act inactive, GRK2 aptamer HTS 0.0, NOD2 RIPK2 PPI 0.0, TLR9-MyD88 block 1.7, TLR4-MyD88 BLA -1.8, TMEM16A reconf 19.5%*, HEK293 Ca mobil inactive, YFP-HEK293 quench -1.02 and ClC-1 inh -3.5.
O=S(=O)(Nc1nc2ccccc2nc1N1CCN(c2ccccc2)CC1)c1ccc(F)cc1 was read as TMEM16A inh inactive, TMEM16A act inactive, GRK2 aptamer HTS 6.0, NOD2 RIPK2 PPI -5.2, TLR9-MyD88 block -10.2, TLR4-MyD88 BLA -0.2, TMEM16A reconf 31.5%*, HEK293 Ca mobil inactive, YFP-HEK293 quench -0.856 and ClC-1 inh -14.5.
`COc1cc(CNC2CCCCCCC2)cc(Cl)c1OC` gave TMEM16A inh inactive, TMEM16A act inactive, GRK2 aptamer HTS 0.0, NOD2 RIPK2 PPI 6.4 and TLR9-MyD88 block 1.6.
Screening COc1cc(NS(=O)(=O)c2ccc(Br)s2)cc(OC)c1 returned TMEM16A inh 25*, TMEM16A act inactive, GRK2 aptamer HTS 0.0, NOD2 RIPK2 PPI -2.6, TLR9-MyD88 block 1.5, TLR4-MyD88 BLA -17.6, TMEM16A reconf 32.0%*, HEK293 Ca mobil inactive, YFP-HEK293 quench -0.984 and ClC-1 inh -6.5.
`CCOC(=O)c1c(S(=O)(=O)NCc2ccc(C)o2)c(C)n(C)c1C` gave TMEM16A inh inactive, TMEM16A act inactive, GRK2 aptamer HTS 0.0, NOD2 RIPK2 PPI 10.5 and TLR9-MyD88 block -2.5.
For O=C(O)C1CC=CCC1C(=O)NCc1ccccc1 (centres undefined) the results were TMEM16A inh inactive, TMEM16A act inactive, GRK2 aptamer HTS 4.0, NOD2 RIPK2 PPI -1.2, TLR9-MyD88 block 9.2 and TLR4-MyD88 BLA -13.0.
Screening CCOc1ccccc1C=NNC(=O)C1CC1 returned TMEM16A act inactive, NOD2 RIPK2 PPI -5.0 and TLR9-MyD88 block 1.5.
Screening O=C(CSc1nnc(-c2ccncc2)n1Cc1ccco1)Nc1nc(-c2ccccc2)cs1 returned TMEM16A inh 25*, TMEM16A act inactive, GRK2 aptamer HTS 2.0, NOD2 RIPK2 PPI -5.6, TLR9-MyD88 block -5.5, TLR4-MyD88 BLA 6.4, TMEM16A reconf 30.5%*, HEK293 Ca mobil inactive, YFP-HEK293 quench -1.11 and ClC-1 inh -6.5.
`O[C@H]1CN(CC2CCCCC2)[C@@H](c2ccc(Cl)cc2)C[C@@H]1n1cc(C2CC2)nn1` gave NOD2 RIPK2 PPI -0.3 and TLR9-MyD88 block -11.7.
`CCS(=O)(=O)c1ccc(O)c(NC(=O)c2cc(OC)c(OC)c(OC)c2)c1` gave TMEM16A inh inactive, TMEM16A act inactive, GRK2 aptamer HTS 0.0, NOD2 RIPK2 PPI -4.8, TLR9-MyD88 block -12.9, TLR4-MyD88 BLA 12.9, TMEM16A reconf inactive, HEK293 Ca mobil inactive, YFP-HEK293 quench -1.05 and ClC-1 inh -5.5.
CCCOC(=O)c1ccc(-c2c(C)noc2-c2ccc(OC)cc2O)o1 was read as TMEM16A inh 100*, TMEM16A act inactive, GRK2 aptamer HTS 1.0, NOD2 RIPK2 PPI 2.2, TLR9-MyD88 block -2.6, TLR4-MyD88 BLA -11.7, TMEM16A reconf inactive, HEK293 Ca mobil inactive, YFP-HEK293 quench -1.15 and ClC-1 inh -20.5.
For O=C(CN1CCN(Cc2ccc(Cl)cc2)C1=O)NCc1cccs1 the results were TMEM16A inh inactive, TMEM16A act inactive, GRK2 aptamer HTS 0.0, NOD2 RIPK2 PPI 2.8, TLR9-MyD88 block -8.3, TLR4-MyD88 BLA 6.3, TMEM16A reconf inactive, HEK293 Ca mobil inactive, YFP-HEK293 quench -1.09 and ClC-1 inh -3.5.
Screening Nc1nnnn1/N=C/c1ccccc1OCc1ccc(Cl)cc1Cl returned TMEM16A inh inactive, TMEM16A act inactive, GRK2 aptamer HTS 0.0, NOD2 RIPK2 PPI -19.4, TLR9-MyD88 block 7.2 and TLR4-MyD88 BLA -4.3.
C=CCn1c(NS(=O)(=O)c2ccccc2)c(S(=O)(=O)c2ccc(C)cc2)c2nc3ccccc3nc21 was read as TMEM16A inh inactive, TMEM16A act inactive, GRK2 aptamer HTS 6.0, NOD2 RIPK2 PPI -7.4, TLR9-MyD88 block -2.7 and TLR4-MyD88 BLA -6.8.
For Cc1cccc2c(=O)cc(C)n(Cc3ccccc3)c12 the results were TMEM16A inh inactive, TMEM16A act inactive, GRK2 aptamer HTS 2.0, NOD2 RIPK2 PPI -2.0, TLR9-MyD88 block -9.1 and TLR4-MyD88 BLA -3.9.
O=C(NCCc1ccccc1C(F)(F)F)C1CCC(=O)N(C2CC2)C1 (centres undefined) was read as TMEM16A inh inactive, TMEM16A act inactive, GRK2 aptamer HTS 0.0, NOD2 RIPK2 PPI -9.4 and TLR9-MyD88 block -11.0.
For CCOc1ccc(C2C(C(=O)c3cccs3)=C(O)C(=O)N2CCCn2ccnc2)cc1 (centres undefined) the results were TMEM16A inh inactive, GRK2 aptamer HTS 0.0 and TLR4-MyD88 BLA 7.6.
Screening Clc1ccc(OCc2nnc(SCc3nc4ccccc4[nH]3)n2Cc2ccco2)cc1 returned TMEM16A inh 25*, TMEM16A act inactive, GRK2 aptamer HTS 3.0, NOD2 RIPK2 PPI -16.4, TLR9-MyD88 block 0.2, TLR4-MyD88 BLA 13.6, TMEM16A reconf inactive, HEK293 Ca mobil inactive, YFP-HEK293 quench -1.14 and ClC-1 inh -18.0.
Screening CC1(C(=O)NS(=O)(=O)c2cccc(F)c2)CCN1C(=O)CC1CCCC1 (centres undefined) returned NOD2 RIPK2 PPI -11.2.

High-throughput results from PubChem BioAssay.
